# Source: PubChem BioAssay
# This is one part of the list. Values without a mark were called inactive. Active and inactive are the calls of the source.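 How the source made its calls, unless noted: active means activation above the solvent-only control well mean plus 3 SD, set per plate batch (cut at about 110% in these data); inactive means the rest.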
# How the values were obtained:
# [1] = potentiators of IFN-gamma STAT1 reporter activity – cell-based, HTS, luciferase reporter, confirmation (AID 1262;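 active means activation above a set limit carried over from the earlier primary STAT1 screen, cut at about 140% in these data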;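 further: simple ratio to median IFN-gamma plus DMSO wells so 0% means no light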); details: NIH 3T3 STAT1-luciferase reporter, IFN-gamma potentiation, luminescence; at 5.7 µM; stronger effect = higher value; 100% = IFN-gamma EC80 alone, no compound
# [2] = enhancement of NF-kB transcriptional signalling – cell-based, HEK293T, luciferase luminescence, TNF-alpha, counter-screen for STAT1 activator project (AID 1306;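 active means activation above the mean of solvent-only control wells plus 3 SD, set per campaign, cut at about 130% in these data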;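 further: TNF-alpha given at a submaximal dose yielding about 80% of full reporter signal; values are well signal over median control so 100% means no change and 0% no light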); details: HEK293T NF-kB luciferase reporter, TNF-alpha stimulated, at 5.7 µM, stronger effect = higher value, 100% = TNF-alpha with vehicle only
# [3] = molecular target: Signal transducer and activator of transcription 3 (Homo sapiens) (UniProt P40763); assay: enhancers of IL-6 STAT3 transcription – U3A cells, luciferase, luminescence, counter-screen for STAT1 activator project, confirmation (AID 1316); details: U3A cells STAT3-luciferase reporter, IL-6, luminescence; at 5.7 µM; stronger effect = higher value; 100 = IL-6 alone, no compound effect; cells lack STAT1;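 further: 0% = no luminescence and 100% = median IL-6 plus DMSO wells; higher means more STAT3 reporter activation so hits are non-selective activators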
# [4] = molecular target: Oxysterols receptor LXR-beta (Homo sapiens) (UniProt P55055); assay: nonspecific reporter activation via LXR – cell-based, luminescence, HEK293, H. contortus campaign, counter-screen for hcDAF-12 agonist project, confirmation (AID 743027;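 active means mean percent activation of the reporter above a cutoff set as the average over tested compounds plus their standard deviation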); details: HEK293 Gal4-LXR tk-luc reporter, 24 h, at 6.8 µM, stronger effect = higher value, normalized: DMSO 0%, positive control 100%
# Chain of Oxysterols receptor LXR-beta (Homo sapiens) (P55055 whole entry, looked up, the tested form may be a part): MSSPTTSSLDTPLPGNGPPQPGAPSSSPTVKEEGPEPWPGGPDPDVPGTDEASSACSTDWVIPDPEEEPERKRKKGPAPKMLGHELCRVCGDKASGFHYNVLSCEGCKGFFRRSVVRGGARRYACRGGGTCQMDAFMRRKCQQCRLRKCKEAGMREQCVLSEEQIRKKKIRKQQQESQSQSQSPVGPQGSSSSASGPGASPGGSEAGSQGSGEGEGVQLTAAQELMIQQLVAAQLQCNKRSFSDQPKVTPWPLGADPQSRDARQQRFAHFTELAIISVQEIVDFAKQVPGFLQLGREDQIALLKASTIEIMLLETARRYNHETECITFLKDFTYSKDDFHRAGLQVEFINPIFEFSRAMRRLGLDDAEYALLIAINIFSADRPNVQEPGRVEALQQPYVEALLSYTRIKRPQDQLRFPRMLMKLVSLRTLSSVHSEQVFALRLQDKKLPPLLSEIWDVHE
# [5] = tested on: Nuclear hormone receptor DAF-12 (Haemonchus contortus); assay: hcDAF-12 luciferase reporter activation, retest – cell-based, luminescence, HEK293, lit1-tk-luc, triplicate, confirmation (AID 743032;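 active means mean activation across triplicate tests above the threshold derived from the earlier primary screen, cut at about 5.5% in these data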;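 further: 0% = DMSO only wells and 100% = 3 µM Δ7-dafachronic acid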); details: HEK293 hcDAF-12 lit1-tk-luc reporter, at 6.8 µM, stronger effect = higher value, % of Δ7-dafachronic acid response
# [6] = tested on: DAF-12 nuclear receptor (Heterodera glycines), GAL4-LBD fusion; assay: hgDAF-12 GAL4 fusion reporter activation, retest – cell-based, luminescence, HEK293, GAL4-LBD fusion, confirmation (AID 743050;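 active means mean activation over triplicate wells above the hit cutoff derived from the earlier primary screen, cut at about 11% in these data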;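 further: 0% = DMSO low control and 100% = 2 mM sodium butyrate high control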); details: HEK293 GAL4-hgDAF12 luciferase reporter, agonist mode; at 6.8 µM; stronger effect = higher value; percent of butyrate response
# [7] = molecular target: Oxysterols receptor LXR-beta (Homo sapiens) (UniProt P55055); assay: nonspecific reporter activation via LXR – cell-based, luminescence, HEK293, H. glycines campaign, counter-screen for hgDAF-12 agonist project, confirmation (AID 743051;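 active means mean activation of the triplicate above a set limit carried over from the primary screen, none filed active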); details: HEK293 Gal4-LXR luciferase reporter, 24 h; at 6.8 µM; stronger effect = higher value
# [8] = molecular target: Insulin-degrading enzyme (Homo sapiens) (UniProt P14735); assay: cellular IDE Abeta-cleavage inhibition – fluorescence polarization, HEK cells, FAbetaB substrate, confirmation (AID 435028;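 active means mean inhibition across triplicate wells above the cutoff set by the earlier primary insulin-degrading enzyme screen, cut at about 16% in these data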;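 further: 0% = DMSO wells and 100% = 60 µM reference IDE inhibitor Ii1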); details: at 5.59 µM, stronger effect = higher value
# Chain of Insulin-degrading enzyme (Homo sapiens) (P14735 whole entry, looked up): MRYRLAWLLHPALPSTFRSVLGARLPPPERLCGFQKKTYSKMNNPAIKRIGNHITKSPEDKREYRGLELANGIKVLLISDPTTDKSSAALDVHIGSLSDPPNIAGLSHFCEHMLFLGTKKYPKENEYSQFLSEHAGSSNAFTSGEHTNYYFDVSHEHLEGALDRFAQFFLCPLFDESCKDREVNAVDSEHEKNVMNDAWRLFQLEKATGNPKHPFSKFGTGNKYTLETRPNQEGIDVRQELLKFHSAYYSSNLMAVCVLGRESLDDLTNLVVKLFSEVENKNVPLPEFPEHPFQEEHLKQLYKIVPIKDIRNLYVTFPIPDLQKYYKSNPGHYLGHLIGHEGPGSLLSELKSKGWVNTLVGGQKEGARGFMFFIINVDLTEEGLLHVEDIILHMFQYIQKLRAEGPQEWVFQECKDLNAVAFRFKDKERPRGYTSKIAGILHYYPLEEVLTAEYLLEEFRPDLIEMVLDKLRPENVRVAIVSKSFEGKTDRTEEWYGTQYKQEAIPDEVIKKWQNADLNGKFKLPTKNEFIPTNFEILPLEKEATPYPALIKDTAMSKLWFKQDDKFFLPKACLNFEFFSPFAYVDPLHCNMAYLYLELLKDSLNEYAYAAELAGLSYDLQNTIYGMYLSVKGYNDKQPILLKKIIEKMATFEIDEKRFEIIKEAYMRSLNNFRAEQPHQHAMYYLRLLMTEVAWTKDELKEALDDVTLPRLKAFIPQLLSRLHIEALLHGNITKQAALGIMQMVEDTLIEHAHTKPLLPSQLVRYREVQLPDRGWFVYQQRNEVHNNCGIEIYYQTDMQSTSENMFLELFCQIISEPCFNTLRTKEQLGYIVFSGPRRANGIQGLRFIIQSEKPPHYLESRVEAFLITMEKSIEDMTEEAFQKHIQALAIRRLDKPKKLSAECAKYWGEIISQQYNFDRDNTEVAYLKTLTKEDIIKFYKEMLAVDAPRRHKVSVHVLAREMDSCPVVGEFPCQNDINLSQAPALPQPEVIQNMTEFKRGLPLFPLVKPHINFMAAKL
# [9] = HEK cell viability loss – luminescence, cytotoxicity control for IDE inhibitor project (AID 449730; in the data active means inhibition above about 22%;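 further: 0% = vehicle wells and 100% = reference cytotoxic drug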); details: HEK293 cytotoxicity, ATP luminescence; at 5.59 µM; stronger effect = higher value
# [10] = molecular target: Sphingosine 1-phosphate receptor 4 (Homo sapiens) (UniProt O95977); assay: blockers of human S1P4 signalling – cell-based, confirmation (AID 1524; in the data active means inhibition above about 30%); details: S1P4-expressing cell line, antagonist mode, reporter read-out; at 4.98 µM; stronger effect = higher value
# Chain of Sphingosine 1-phosphate receptor 4 (Homo sapiens) (O95977 whole entry, looked up): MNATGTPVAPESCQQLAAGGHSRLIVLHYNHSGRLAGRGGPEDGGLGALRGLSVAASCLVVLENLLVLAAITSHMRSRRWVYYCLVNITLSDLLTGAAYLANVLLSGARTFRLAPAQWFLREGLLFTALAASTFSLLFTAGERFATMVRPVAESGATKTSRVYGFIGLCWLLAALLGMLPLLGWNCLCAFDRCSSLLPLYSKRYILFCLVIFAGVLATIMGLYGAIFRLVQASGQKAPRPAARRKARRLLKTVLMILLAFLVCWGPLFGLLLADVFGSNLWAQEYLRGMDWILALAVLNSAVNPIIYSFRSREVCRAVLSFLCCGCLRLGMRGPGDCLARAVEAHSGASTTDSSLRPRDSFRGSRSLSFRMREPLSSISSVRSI
# [11] = molecular target: Sphingosine 1-phosphate receptor 1 (Homo sapiens) (UniProt P21453); assay: blockade of human S1P1 receptor – cell-based, counter-screen for S1P4 antagonist project (AID 1564; in the data active means inhibition above about 40%;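 further: receptor stimulated with S1P near its EC80; 0% = agonist stimulated wells and 100% = vehicle only wells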); details: cell-based S1P1 antagonist counterscreen, at 4.98 µM, stronger effect = higher value
# Chain of Sphingosine 1-phosphate receptor 1 (Homo sapiens) (P21453 whole entry, looked up): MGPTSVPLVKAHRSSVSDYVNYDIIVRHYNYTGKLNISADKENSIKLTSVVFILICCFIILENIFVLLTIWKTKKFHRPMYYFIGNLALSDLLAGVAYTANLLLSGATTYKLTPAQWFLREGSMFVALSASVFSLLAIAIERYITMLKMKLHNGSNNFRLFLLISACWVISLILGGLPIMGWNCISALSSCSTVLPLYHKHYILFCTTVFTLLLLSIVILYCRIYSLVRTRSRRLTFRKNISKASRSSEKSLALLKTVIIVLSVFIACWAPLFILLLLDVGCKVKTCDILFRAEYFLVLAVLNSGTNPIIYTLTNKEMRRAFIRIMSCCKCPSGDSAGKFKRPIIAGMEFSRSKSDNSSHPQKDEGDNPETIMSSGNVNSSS
# [12] = suppression of KLF5 promoter-driven luciferase – DLD-1 cells, luminescence, confirmation (AID 1834;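 active means inhibition above a set limit taken from the earlier primary screen, cut at about 63% in these data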;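 further: 0% = DMSO wells and 100% = LY294002 at 200 µM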); details: DLD-1 KLF5 promoter firefly luciferase reporter, at 4 µM, stronger effect = higher value
# [13] = IEC-6 intestinal cell killing – luminescence, triplicate, cytotoxicity control for KLF5 inhibitor project (AID 1905; in the data active means inhibition above about 23%;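 further: cells exposed to compounds for 48 hours before viability read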); details: IEC-6 rat intestinal cells, viability luminescence; at 4 µM; stronger effect = higher value
# [14] = reduced OD of T4-infected AddAB+ E. coli – absorbance, E. coli V3065, T4 phage, triplicate, AddAB inhibitor project, confirmation (AID 488942;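 active means mean inhibition above a set limit taken from the earlier primary screen, cut at about 13% in these data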;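 further: higher means less bacterial growth since AddAB block lets phage replicate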); details: E. coli V3065 expressing H. pylori AddAB, at 11.9 µM, stronger effect = higher value, T4 phage with gene 2 nonsense mutations
# [15] = reduced OD of phage-infected RecBCD+ V66 E. coli – absorbance, mutant T4 phage, counter-screen for AddAB inhibitor project (AID 488955;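 active means mean inhibition above the mean of solvent-only control wells plus 3 SD, cut at about 4% in these data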;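 further: optical density read after an 18 h incubation at 37 °C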); details: OD growth, at 11.9 µM, stronger effect = higher value
# [16] = bacterial growth inhibitors – absorbance, counter-screen for AddAB inhibitor project, confirmation (AID 488956; in the data active means inhibition above about 25%); details: bacterial viability, absorbance (AddAB counterscreen); at 11.9 µM; stronger effect = higher value
compound,measurement,setting,value
Cc1ccc(NC(=O)c2csc3c2CCCC3)cc1,activation (% of control),[1],202% (active)
same,activation (% of control),[2],140% (active)
same,activation (% of control),[3],111% (active)
same,activation,[4],1.06%
same,activation,[5],6.25% (active)
same,activation,[6],17.6% (active)
same,activation,[7],0.8%
COc1ccc(-c2csc(Cc3nc(O)cs3)n2)cc1,activation (% of control),[1],265% (active)
same,activation (% of control),[2],150% (active)
same,activation (% of control),[3],124% (active)
same,activation,[4],1.22%
same,activation,[5],7.02% (active)
Cc1cccc(-c2noc(-c3ccc(F)cc3)n2)c1,activation (% of control),[1],222% (active)
same,activation (% of control),[2],133%
same,activation (% of control),[3],119% (active)
O=C(c1cc(-c2cccs2)on1)N1CCCCC1,activation (% of control),[1],184% (active)
same,activation (% of control),[2],125%
same,activation (% of control),[3],105%
COc1ccc(-c2csc(-c3cccs3)n2)cc1OC,activation (% of control),[1],179% (active)
same,activation (% of control),[2],136% (active)
same,activation (% of control),[3],114% (active)
same,activation,[6],9.44%
same,activation,[7],0.79%
CC(=O)c1sc(N/N=C\c2ccc(C)cc2)nc1C,activation (% of control),[1],191% (active)
same,activation (% of control),[2],143% (active)
same,activation (% of control),[3],107%
Nc1ncc(-c2cc3ccccc3oc2=O)s1,activation (% of control),[1],184% (active)
same,activation (% of control),[2],124%
same,activation (% of control),[3],110%
CN1C(=O)/C(=C/C=C2\SCCN2C)OC1=S,activation (% of control),[1],175% (active)
same,activation (% of control),[2],132%
same,activation (% of control),[3],118% (active)
same,inhibition,[8],86.5% (active)
same,inhibition,[9],9.01%
COc1ccc(-n2ncc3c(N4CCCc5ccccc54)ncnc32)cc1,activation (% of control),[1],209% (active)
same,activation (% of control),[2],139% (active)
same,activation (% of control),[3],112% (active)
c1ccc(Nc2nc(-c3ccncc3)cs2)nc1,activation (% of control),[1],243% (active)
same,activation (% of control),[2],126%
same,activation (% of control),[3],126% (active)
same,activation,[4],1.73%
same,activation,[5],8.34% (active)
same,activation,[6],16.8% (active)
same,activation,[7],0.86%
CCNc1nc(-c2cc3ccccc3o2)cs1,activation (% of control),[1],131% (active)
same,activation (% of control),[2],121%
same,activation (% of control),[3],103%
same,activation,[4],2.08%
same,activation,[5],8.18% (active)
COc1ccc2nc(NC(=O)c3ccc(Br)s3)sc2c1,activation (% of control),[1],185% (active)
same,activation (% of control),[2],134% (active)
same,activation (% of control),[3],99.8%
CC(C)c1ccc(NC(=O)NC2CCCCC2)cc1,activation (% of control),[1],191% (active)
same,activation (% of control),[2],128%
same,activation (% of control),[3],129% (active)
Cc1noc(C)c1/C=N/Nc1ccc2ccccc2n1,activation (% of control),[1],235% (active)
same,activation (% of control),[2],141% (active)
same,activation (% of control),[3],149% (active)
same,activation,[4],1.54%
same,activation,[5],15.2% (active)
Clc1ccc(Nc2nc(-c3cccs3)cs2)nc1,activation (% of control),[1],289% (active)
same,activation (% of control),[2],149% (active)
same,activation (% of control),[3],133% (active)
same,activation,[4],2.13%
same,activation,[5],13.6% (active)
same,activation,[6],13.1% (active)
same,activation,[7],0.65%
COc1ccc(NC(=O)/C(Cl)=C(/Cl)S(=O)Cc2ccc(C)cc2)cn1 (stereo not given),activation (% of control),[1],324% (active)
same,activation (% of control),[2],51.5%
same,activation (% of control),[3],103%
same,inhibition,[10],121% (active)
same,inhibition,[11],117% (active)
same,inhibition,[12],109% (active)
same,inhibition,[13],87% (active)
Cc1cccc(NC(=O)Nc2ccc3c(c2)OCO3)n1,activation (% of control),[1],192% (active)
same,activation (% of control),[2],133% (active)
same,activation (% of control),[3],121% (active)
same,activation,[4],0.92%
same,activation,[5],4.11%
same,activation,[6],18.4% (active)
same,activation,[7],0.79%
Cc1cccc(N=Nc2c(O)[nH]c3ccc(F)cc23)c1,activation (% of control),[1],160% (active)
same,activation (% of control),[2],135% (active)
same,activation (% of control),[3],109%
Cc1nn(-c2ccc([N+](=O)[O-])cc2)c(N)c1-c1ccccc1,activation (% of control),[1],207% (active)
same,activation (% of control),[2],145% (active)
same,activation (% of control),[3],126% (active)
same,activation,[6],16.4% (active)
same,activation,[7],0.83%
CCn1c(/C=C/c2ccc([N+](=O)[O-])o2)nc2ccccc2c1=O,activation (% of control),[1],125%
same,activation (% of control),[2],156% (active)
same,activation (% of control),[3],102%
same,inhibition,[14],92.8% (active)
same,inhibition,[15],12.8% (active)
same,inhibition,[16],42.1% (active)
COc1ccc(C2Nc3ccccc3C(=O)N2c2ccc(Cl)cc2)cc1Cn1cc([N+](=O)[O-])cn1 (stereo not given),activation (% of control),[1],151% (active)
same,activation (% of control),[2],112%
same,activation (% of control),[3],120% (active)
same,activation,[6],10.6% (active)
same,activation,[7],0.5%
CC(=O)c1sc(NC(=O)c2ccc(C)cc2)nc1C,activation (% of control),[1],185% (active)
same,activation (% of control),[2],123%
same,activation (% of control),[3],94.7%
O=C(Nc1ccc(-c2nnc(-c3ccccc3)o2)cc1)C1CCCO1 (stereo not given),activation (% of control),[1],207% (active)
same,activation (% of control),[2],122%
same,activation (% of control),[3],123% (active)
same,activation,[6],15.9% (active)
same,activation,[7],0.9%
CCOC(=O)/C(C#N)=C/c1ccc(N2CCCCC2)cc1,activation (% of control),[1],155% (active)
same,activation (% of control),[2],140% (active)
same,activation (% of control),[3],108%
COc1ccc2nc(SCc3ccccc3)nc(C)c2c1,activation (% of control),[1],231% (active)
same,activation (% of control),[2],141% (active)
same,activation (% of control),[3],107%
same,activation,[4],1.78%
same,activation,[5],5.65% (active)
same,activation,[6],17.7% (active)
same,activation,[7],1%
Cc1ccccc1Nc1nc(N)nc(CSc2ccccc2)n1,activation (% of control),[1],220% (active)
same,activation (% of control),[2],126%
same,activation (% of control),[3],127% (active)
same,activation,[4],1.61%
same,activation,[5],8.23% (active)
same,activation,[6],17.7% (active)
same,activation,[7],0.84%
Cc1cccc(-n2c(O)c(C=Nc3ccccc3N)c(=O)[nH]c2=O)c1,activation (% of control),[1],127%
same,activation (% of control),[2],118%
same,activation (% of control),[3],103%
same,activation,[6],8.36%
same,activation,[7],0.33%
